From PubChem BioAssay (NCATS)
Several values for one entry are separate records, joined by “and”; a condition that tells them apart may be missing. Equal entries are not always repeated. Inconclusive results are not listed. Activity calls are given as the source filed them. Calls follow the shape of the dose curve; as a rule, active = well fitted cell-killing curve with a large enough effect; inconclusive = small, poorly fitted or top-dose-only effect; inactive = no such curve, though single readings can be large or run the other way.

Test: qHTS of pediatric cancer cell lines to identify multiple opportunities for drug repurposing: Confirmatory screen for SK-N-MC cells (AID 1347111);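 also: cells exposed to compound for 48 h before the readout; nearly all actives have a fitted effect of over 70% in size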
Conditions: SK-N-MC cell viability; series mostly up to 45.9 µM
Excerpt: Drug repurposing or repositioning has been offered as a strategy for drug development in oncology programs. This approach has special potential for childhood cancers and other rare or orphan diseases, where the expected return on new drug development has been a disincentive to pharmaceuticals.
In this project we exploit the poly-pharmacology of drugs to discover new indications via phenotypic screening of a panel of 19 well-characterized cell lines derived from solid tumors seen in children and adolescents. The goal is to identify approved drugs with previously unrecognized anticancer properties that has the potential to reveal new mechanisms and biological processes involved in carcinogenesis or drug resistance. We employed a titration-based paradigm (quantitative high-throughput screening or qHTS), where all compounds were tested at multiple concentrations for their effect on cell viability. Concentration-response curves (CRCs) were derived directly from the primary screen, and both potency and efficacy values were used to identify compounds with robust bioactivity profiles. We screened the NIH Chemical Genomics Center (NCGC) Pharmaceutical Collection (NPC) and Mechanism Interrogation Plate (MIPE) small molecule collections of approved and investigational compounds against these cell lines; and measured metabolically active cells after 48 hours of compound treatment as a proxy for cell viability.
Assay Submitter: Nathalia J. Martinez, National Center for Advancing Translational Sciences, National Institutes of Health, Rockville, MD, USA; email: natalia.martinez@nih.gov
[1] Shen, M et al. Quantitative high-throughput phenotypic screening of pediatric cancer cell lines identifies multiple opportunities for drug repurposing. Oncotarget 2017 Dec 19;9(4):4758-4772. PMID 29435139.
The cells were obtained from University of North Carolina (UNC), Pediatric Preclinical Testing Program (PPT), and Coriell Institute (CI).
qHTS cell viability assay:
Cells were assayed in growth media at a density of 500-1,000 cells/well. Five microliters of cells were dispensed into 1,536-well, white, solid-bottom, TC-treated plates (Greiner Bio One) using a multidrop dispenser and incubated at 37 degrees C, 5% CO2, under a humidified atmosphere for 5 hours. Twenty-three nanoliters of compounds and controls (neutral control DMSO or positive control bortezomib at final concentration of 2.3 µM) were subsequently transferred by Kalypsys pintool. For primary screens, the MIPE collection was tested at 11-point dilutions (final concentrations range from 0.78 nM to 46 µM) and the NPC collection at 8-point dilutions (final concentrations range from 0.59nM to 46 µM). Compounds tested in follow-up screens were assayed at 11-point dilutions. Cells were incubated for 48 hours, followed by addition of 3 uL of CellTiter-Glo (Promega). After a 15 min incubation at room temperature, samples were analyzed for luminescence intensity using a ViewLux High-throughput CCD imager equipped with clear filters.
Potency is read from the fitted curve at half-maximal effect.

Row | SMILES | Potency
1 | CN(C)c1ccc(C(=C2C=CC(=[N+](C)C)C=C2)c2ccc(N(C)C)cc2)cc1 | 0.737 µM (active)
2 | CC(C)NCC(O)c1ccc(NS(C)(=O)=O)cc1 (stereo not drawn) | inactive
3 | CCC(=O)O[C@]1(C(=O)CCl)[C@@H](C)C[C@H]2[C@@H]3CCC4=CC(=O)C=C[C@]4(C)[C@@]3(F)[C@@H](O)C[C@@]21C | inactive
4 | S=P(N1CC1)(N1CC1)N1CC1 | 3.69 µM (active)
5 | CC1CC2C3CCC4=CC(=O)C=C[C@]4(C)[C@@]3(F)[C@@H](O)C[C@]2(C)[C@@]1(O)C(=O)CO (stereo partly drawn) | inactive
6 | COc1nc(N)nc2c1ncn2[C@@H]1O[C@H](CO)[C@@H](O)[C@@H]1O | 2.93 µM (active)
7 | CNCC[C@H](Oc1cccc2ccccc12)c1cccs1 | 6.57 µM (active)
8 | CCOC(=O)[C@H](CCc1ccccc1)N[C@H]1CS[C@H](c2cccs2)CN(CC(=O)O)C1=O | 9.27 µM (active)
9 | C[C@@H]1C[C@H]2[C@@H]3CCC4=CC(=O)C=C[C@]4(C)[C@@]3(Cl)[C@@H](O)C[C@]2(C)[C@@]1(OC(=O)c1ccco1)C(=O)CCl | 0.827 µM (active)
10 | NC(=O)c1cccnc1 | 14.7 µM (active)
11 | COC(=O)Nc1nc2ccc(S(=O)c3ccccc3)cc2[nH]1 (stereo not drawn) | 1.47 µM (active)
12 | Oc1c(Cl)cc(Cl)c2cccnc12 | 13.1 µM (active)
13 | COC(=O)Nc1nc2ccc(Sc3ccccc3)cc2[nH]1 | 1.04 µM (active)
14 | Nc1nc(F)nc2c1ncn2[C@@H]1O[C@H](CO)[C@@H](O)[C@@H]1O | 0.465 µM (active)
15 | CC(C)(C#N)c1cc(Cn2cncn2)cc(C(C)(C)C#N)c1 | inactive
16 | Nc1[nH]c(=O)ncc1F | inactive
17 | CN1CCCC(n2nc(Cc3ccc(Cl)cc3)c3ccccc3c2=O)CC1 (stereo not drawn) | 23.3 µM (active)
18 | Nc1nc(=S)c2[nH]cnc2[nH]1 | 11.7 µM (active) and 7.37 µM (active)
19 | C[C@@H](CN1CC(=O)NC(=O)C1)N1CC(=O)NC(=O)C1 | inactive

Row | SMILES | Potency
20 | Nc1nc(N)nc(-c2cc(Cl)ccc2Cl)n1 | 1.17 µM (active)
21 | CC(C)C[C@H](NC(=O)[C@H](CCc1ccccc1)NC(=O)CN1CCOCC1)C(=O)N[C@@H](Cc1ccccc1)C(=O)N[C@@H](CC(C)C)C(=O)[C@@]1(C)CO1 | 0.0083 µM (active)
22 | COc1cc2nc(N3CCCN(C)CC3)nc(NC3CCN(Cc4ccccc4)CC3)c2cc1OC | 3.69 µM (active)
23 | COc1ccc(-c2ccc3cc(C(=O)O)ccc3c2)cc1C12CC3CC(CC(C3)C1)C2 | 2.61 µM (active)
24 | Nc1nc(N)c2nc(CNc3ccc(C(=O)NC(CCC(=O)O)C(=O)O)cc3)cnc2n1 (stereo not drawn) | 0.329 µM (active)
25 | COc1cc([C@@H]2c3cc4c(cc3[C@H](O)[C@H]3COC(=O)[C@H]23)OCO4)cc(OC)c1OC | 0.0329 µM (active)
26 | COc1cc2c(Nc3ccc(Br)cc3F)ncnc2cc1OCC1CCN(C)CC1 | inactive
27 | CC(C(=O)O)c1ccc2c(c1)CC(=O)c1ccccc1S2 (stereo not drawn) | inactive
28 | O=NN(CCCl)C(=O)NC1CCCCC1 | inactive
29 | COc1ccc(C(=O)CC(=O)c2ccc(C(C)(C)C)cc2)cc1 | 26.1 µM (active)
30 | CNS(=O)(=O)CCc1ccc2[nH]cc(C3CCN(C)CC3)c2c1 | 4.14 µM (active)
31 | COc1cc(NCc2ccc3nc(N)nc(N)c3c2C)cc(OC)c1OC | 0.657 µM (active)
32 | CC(C)(C)C(=O)OCOP(=O)(COCCn1cnc2c(N)ncnc21)OCOC(=O)C(C)(C)C | 0.329 µM (active)
33 | CO[C@@]12[C@H](COC(N)=O)C3=C(C(=O)C(C)=C(N)C3=O)N1C[C@@H]1N[C@@H]12 | 2.08 µM (active)
34 | Cn1nnc2c(C(N)=O)ncn2c1=O | inactive
35 | CCCCOc1ccc(CC(=O)NO)cc1 | inactive
36 | CCc1c2c(nc3ccc(OC(=O)N4CCC(N5CCCCC5)CC4)cc13)-c1cc3c(c(=O)n1C2)COC(=O)[C@]3(O)CC | 0.737 µM (active)
37 | CCC(=O)O[C@]1(C(=O)SCF)[C@H](C)C[C@H]2[C@@H]3C[C@H](F)C4=CC(=O)C=C[C@]4(C)[C@@]3(F)[C@@H](O)C[C@@]21C | inactive
38 | O=C(NCC1CN(c2ccc(N3CCOCC3=O)cc2)C(=O)O1)c1ccc(Cl)s1 (stereo not drawn) | 2.93 µM (active)
